Assay results from PubChem BioAssay.
Active and inactive are the calls of the source.

Legend:
[1] = system: PRMT1 (protein arginine N-methyltransferase 1); assay: PRMT1 binders on small-molecule microarrays, primary screen, biochemical, small-molecule microarray, 635 nm fluorescence (AID 1088); settings: small-molecule microarray binding, higher = more signal;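 further: binding of Prmt1 protein to compounds spotted on small-molecule microarray slides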
[2] = yeast growth modulation, basal conditions, primary screen, YJM789 clinical isolate, OD600, 24 h (AID 1089);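 further: growth of clinical yeast isolate S. cerevisiae YJM 789 seeded 1000 cells per well; test concentration not given here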; settings: S. cerevisiae YJM789 growth, higher = more signal, called active from +8 up or from −8 down
[3] = fission yeast growth modulation, primary screen, strain 972, OD600, 24 h, no modulator (AID 1090);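 further: basal condition with compound alone and no growth modifier present; test concentration not given here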; settings: S. pombe 972 growth, higher = more signal, called active from +8 up or from −8 down
[4] = S. cerevisiae growth modulation with rapamycin, primary screen, strain BY4716, OD600, 96 h (AID 1091); settings: higher = more signal, called active from +8 up or from −8 down; further: test concentration not given here
[5] = biological target: Torsin-1A-interacting protein 2 (Homo sapiens) (UniProt Q8NFQ8); assay: LULL1 binders on small-molecule microarray, primary screen, cell lysate, human LULL1 lysate, 635/667 nm fluorescence (AID 1092); settings: hLULL1 lysate binding, 635 nm fluorescence, higher = more signal;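 further: probe is lysate of COS7 cells overexpressing human LULL1; score merges per-feature 667 nm fluorescence with signal-to-noise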
[6] = E. coli growth modulation, two-sided OD650, primary screen, E. coli filamentation project, strain DRC41, 24 h (AID 1093); settings: OD650, 24 h, higher = more signal, called active from +8 up or from −8 down;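 further: MC1000 strain lacking acrAB efflux and sulA so SOS filamentation is blocked; test concentration not given here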
[7] = small-molecule microarray binders of probe aLefty2, primary screen, biochemical, biotinylated probe, 635/667 nm fluorescence (AID 1094); settings: higher = more signal;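 further: score merges spot fluorescence near 667 nm with spot signal-to-noise ratio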
[8] = system: Noggin (protein binding on small-molecule microarray); assay: Noggin binders on small-molecule microarray, primary screen, biochemical, 635/667 nm fluorescence (AID 1095); settings: 635 nm fluorescence, higher = more signal;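 further: score merges 667 nm feature fluorescence with signal to noise over triplicate slides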
[9] = biological target: Neurogenic locus notch homolog protein 3 (Homo sapiens) (UniProt Q9UM47); assay: NOTCH3 binders on small-molecule microarray, primary screen, biochemical, 635/667 nm fluorescence (AID 1096); settings: NOTCH3 binding, 635 nm fluorescence, higher = more signal
[10] = small-molecule microarray binders of probe aEGFR, primary screen, biochemical, biotinylated probe, 635/667 nm fluorescence (AID 1097); settings: higher = more signal;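 further: probe is a biotinylated anti-EGFR antibody binding compounds printed on slides; score combines fluorescence near 667 nm and signal to noise of each spot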
[11] = system: Plasmodium falciparum Sir2 (PF13_0152, Sir2A); assay: pfSir2 binders on small-molecule microarrays, primary screen, biochemical, small-molecule microarray, 635 nm fluorescence (AID 1098); settings: small-molecule microarray binding, fluorescence 635 nm; higher = more signal;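 further: score merges spot fluorescence intensity with its signal-to-noise ratio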
[12] = small-molecule microarray binders of probe aDKK1, primary screen, biochemical, biotinylated probe, 635/667 nm fluorescence (AID 1099); settings: higher = more signal;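 further: score merges 667nm spot fluorescence with signal to noise across triplicate slides; reference of the scale not given here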
[13] = small-molecule microarray binders of probe aCHRDL2, primary screen, biochemical, biotinylated probe, 635/667 nm fluorescence (AID 1100); settings: higher = more signal
[14] = splicing luciferase reporter signal modulators, primary screen, spliceosome inhibition project, cell-based, HEK293, splice +/- reporter (AID 1101); settings: luminescence, 24 h, higher = more signal, called active from +8 up or from −8 down;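 further: HEK293 cells carrying a splicing-competent luciferase reporter gene; test concentration not given here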
[15] = biological target: Fibroblast growth factor 10 (Homo sapiens) (UniProt O15520); assay: FGF10 binders on small-molecule microarrays, primary screen, biochemical, small-molecule microarray, 635 nm fluorescence (AID 1102); settings: FGF10 binding, fluorescence 635 nm, higher = more signal
[16] = system: glycogen synthase kinase-3 (GSK3A per assay name; protocol says GSK3B); assay: GSK3 binders on small-molecule microarrays, primary screen, biochemical, small-molecule microarray, 635 nm fluorescence, GSK3A (AID 1103); settings: small-molecule microarray binding, fluorescence 635 nm; higher = more signal; further: the record names both GSK3A and GSK3B
[17] = biological target: Epidermal growth factor receptor (Homo sapiens) (UniProt P00533); assay: EGFR binders on small-molecule microarrays, primary screen, biochemical, small-molecule microarray, 635 nm fluorescence (AID 1104); settings: EGFR binding, higher = more signal;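 further: score merges 667 nm emission intensity with spot signal to noise over triplicate slides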
[18] = biological target: Follistatin-related protein 3 (Homo sapiens) (UniProt O95633); assay: FSTL3 binders on small-molecule microarrays, primary screen, biochemical, small-molecule microarray, 635 nm fluorescence (AID 1105); settings: FSTL3 binding, higher = more signal;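 further: score merges emission near 667 nm and signal to noise per printed spot across three slides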
[19] = biological target: Dickkopf-related protein 1 (Homo sapiens) (UniProt O94907); assay: DKK1 binders on small-molecule microarrays, primary screen, biochemical, small-molecule microarray, 635 nm fluorescence scan (AID 1106); settings: DKK1 binding, higher = more signal;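 further: score merges emission near 667 nm with signal to noise over three replicate slides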
[20] = system: Inhibin beta A chain (activin A); assay: INHBA (activin A) binders on microarrays, primary screen, biochemical, small-molecule microarray, 635 nm fluorescence scan (AID 1107); settings: small-molecule microarray binding, higher = more signal;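 further: mouse activin A protein probed at 4.33 µg/mL on printed slides; score merges bound-protein fluorescence near 667 nm with spot signal-to-noise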

Follistatin-related protein 3 (Homo sapiens), sequence (O95633 whole entry, looked up): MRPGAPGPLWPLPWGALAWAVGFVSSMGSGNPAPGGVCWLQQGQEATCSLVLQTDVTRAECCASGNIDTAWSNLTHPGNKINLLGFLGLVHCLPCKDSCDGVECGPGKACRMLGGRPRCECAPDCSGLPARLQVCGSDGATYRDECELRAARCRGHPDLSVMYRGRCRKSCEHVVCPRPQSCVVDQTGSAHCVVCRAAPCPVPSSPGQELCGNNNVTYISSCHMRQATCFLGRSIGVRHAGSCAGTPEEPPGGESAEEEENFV
Dickkopf-related protein 1 (Homo sapiens), sequence (O94907 whole entry, looked up): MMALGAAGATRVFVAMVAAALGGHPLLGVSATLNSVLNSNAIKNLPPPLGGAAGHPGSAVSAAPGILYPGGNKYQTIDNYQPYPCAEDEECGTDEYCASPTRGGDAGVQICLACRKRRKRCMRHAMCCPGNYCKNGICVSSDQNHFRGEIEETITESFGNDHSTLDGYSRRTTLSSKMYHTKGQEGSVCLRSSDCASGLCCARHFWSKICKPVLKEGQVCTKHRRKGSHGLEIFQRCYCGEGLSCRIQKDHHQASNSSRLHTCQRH
Epidermal growth factor receptor (Homo sapiens), sequence (P00533 whole entry, looked up): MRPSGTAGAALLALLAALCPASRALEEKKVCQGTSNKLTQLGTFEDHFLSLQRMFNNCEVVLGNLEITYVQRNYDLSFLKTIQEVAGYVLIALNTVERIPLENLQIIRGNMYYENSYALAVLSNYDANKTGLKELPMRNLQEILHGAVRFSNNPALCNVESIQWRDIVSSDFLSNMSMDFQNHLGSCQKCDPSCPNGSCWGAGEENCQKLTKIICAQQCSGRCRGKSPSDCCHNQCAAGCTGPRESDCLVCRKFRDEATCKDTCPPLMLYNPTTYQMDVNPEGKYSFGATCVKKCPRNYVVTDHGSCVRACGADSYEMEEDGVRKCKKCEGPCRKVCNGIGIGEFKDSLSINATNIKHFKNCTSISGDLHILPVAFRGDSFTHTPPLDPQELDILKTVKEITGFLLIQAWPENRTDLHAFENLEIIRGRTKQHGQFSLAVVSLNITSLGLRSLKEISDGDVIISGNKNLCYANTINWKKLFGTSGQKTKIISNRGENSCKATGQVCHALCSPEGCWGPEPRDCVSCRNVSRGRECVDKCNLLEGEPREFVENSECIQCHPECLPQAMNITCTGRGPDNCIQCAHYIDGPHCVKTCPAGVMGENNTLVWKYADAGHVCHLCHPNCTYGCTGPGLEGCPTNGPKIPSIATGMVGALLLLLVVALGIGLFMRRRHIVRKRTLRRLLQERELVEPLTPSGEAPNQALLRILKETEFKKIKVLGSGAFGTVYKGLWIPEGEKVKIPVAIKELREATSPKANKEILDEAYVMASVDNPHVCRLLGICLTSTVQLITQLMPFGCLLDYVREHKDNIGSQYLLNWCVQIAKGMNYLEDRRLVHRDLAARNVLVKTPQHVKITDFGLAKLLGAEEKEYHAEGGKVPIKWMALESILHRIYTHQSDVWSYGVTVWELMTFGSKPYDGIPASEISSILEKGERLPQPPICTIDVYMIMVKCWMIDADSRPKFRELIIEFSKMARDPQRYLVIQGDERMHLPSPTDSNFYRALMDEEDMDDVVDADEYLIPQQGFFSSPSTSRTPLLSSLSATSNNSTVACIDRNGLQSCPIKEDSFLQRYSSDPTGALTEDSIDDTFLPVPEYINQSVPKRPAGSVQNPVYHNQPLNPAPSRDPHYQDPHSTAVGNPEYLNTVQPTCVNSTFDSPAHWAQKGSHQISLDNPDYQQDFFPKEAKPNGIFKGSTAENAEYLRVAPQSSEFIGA
Fibroblast growth factor 10 (Homo sapiens), sequence (O15520 whole entry, looked up): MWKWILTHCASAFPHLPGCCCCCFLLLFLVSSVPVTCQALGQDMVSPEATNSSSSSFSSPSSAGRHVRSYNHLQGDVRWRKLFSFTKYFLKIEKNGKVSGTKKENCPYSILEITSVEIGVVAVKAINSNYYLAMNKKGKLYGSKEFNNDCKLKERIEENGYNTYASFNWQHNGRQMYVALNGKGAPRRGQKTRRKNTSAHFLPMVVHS
Torsin-1A-interacting protein 2 (Homo sapiens), sequence (Q8NFQ8 whole entry, looked up): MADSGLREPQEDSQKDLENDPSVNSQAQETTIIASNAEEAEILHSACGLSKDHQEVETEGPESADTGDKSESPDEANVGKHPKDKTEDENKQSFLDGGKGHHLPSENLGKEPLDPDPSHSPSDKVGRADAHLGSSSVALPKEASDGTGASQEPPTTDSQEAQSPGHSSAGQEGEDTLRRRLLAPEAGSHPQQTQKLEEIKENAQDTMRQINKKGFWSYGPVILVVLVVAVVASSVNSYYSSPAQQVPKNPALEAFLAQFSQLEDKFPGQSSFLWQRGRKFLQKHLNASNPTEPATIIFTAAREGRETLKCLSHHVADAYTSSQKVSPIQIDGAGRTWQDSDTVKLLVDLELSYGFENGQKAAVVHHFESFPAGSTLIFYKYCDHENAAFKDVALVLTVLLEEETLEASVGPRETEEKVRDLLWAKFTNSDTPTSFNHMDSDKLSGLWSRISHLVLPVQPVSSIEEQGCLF
Neurogenic locus notch homolog protein 3 (Homo sapiens), sequence (Q9UM47 whole entry, looked up): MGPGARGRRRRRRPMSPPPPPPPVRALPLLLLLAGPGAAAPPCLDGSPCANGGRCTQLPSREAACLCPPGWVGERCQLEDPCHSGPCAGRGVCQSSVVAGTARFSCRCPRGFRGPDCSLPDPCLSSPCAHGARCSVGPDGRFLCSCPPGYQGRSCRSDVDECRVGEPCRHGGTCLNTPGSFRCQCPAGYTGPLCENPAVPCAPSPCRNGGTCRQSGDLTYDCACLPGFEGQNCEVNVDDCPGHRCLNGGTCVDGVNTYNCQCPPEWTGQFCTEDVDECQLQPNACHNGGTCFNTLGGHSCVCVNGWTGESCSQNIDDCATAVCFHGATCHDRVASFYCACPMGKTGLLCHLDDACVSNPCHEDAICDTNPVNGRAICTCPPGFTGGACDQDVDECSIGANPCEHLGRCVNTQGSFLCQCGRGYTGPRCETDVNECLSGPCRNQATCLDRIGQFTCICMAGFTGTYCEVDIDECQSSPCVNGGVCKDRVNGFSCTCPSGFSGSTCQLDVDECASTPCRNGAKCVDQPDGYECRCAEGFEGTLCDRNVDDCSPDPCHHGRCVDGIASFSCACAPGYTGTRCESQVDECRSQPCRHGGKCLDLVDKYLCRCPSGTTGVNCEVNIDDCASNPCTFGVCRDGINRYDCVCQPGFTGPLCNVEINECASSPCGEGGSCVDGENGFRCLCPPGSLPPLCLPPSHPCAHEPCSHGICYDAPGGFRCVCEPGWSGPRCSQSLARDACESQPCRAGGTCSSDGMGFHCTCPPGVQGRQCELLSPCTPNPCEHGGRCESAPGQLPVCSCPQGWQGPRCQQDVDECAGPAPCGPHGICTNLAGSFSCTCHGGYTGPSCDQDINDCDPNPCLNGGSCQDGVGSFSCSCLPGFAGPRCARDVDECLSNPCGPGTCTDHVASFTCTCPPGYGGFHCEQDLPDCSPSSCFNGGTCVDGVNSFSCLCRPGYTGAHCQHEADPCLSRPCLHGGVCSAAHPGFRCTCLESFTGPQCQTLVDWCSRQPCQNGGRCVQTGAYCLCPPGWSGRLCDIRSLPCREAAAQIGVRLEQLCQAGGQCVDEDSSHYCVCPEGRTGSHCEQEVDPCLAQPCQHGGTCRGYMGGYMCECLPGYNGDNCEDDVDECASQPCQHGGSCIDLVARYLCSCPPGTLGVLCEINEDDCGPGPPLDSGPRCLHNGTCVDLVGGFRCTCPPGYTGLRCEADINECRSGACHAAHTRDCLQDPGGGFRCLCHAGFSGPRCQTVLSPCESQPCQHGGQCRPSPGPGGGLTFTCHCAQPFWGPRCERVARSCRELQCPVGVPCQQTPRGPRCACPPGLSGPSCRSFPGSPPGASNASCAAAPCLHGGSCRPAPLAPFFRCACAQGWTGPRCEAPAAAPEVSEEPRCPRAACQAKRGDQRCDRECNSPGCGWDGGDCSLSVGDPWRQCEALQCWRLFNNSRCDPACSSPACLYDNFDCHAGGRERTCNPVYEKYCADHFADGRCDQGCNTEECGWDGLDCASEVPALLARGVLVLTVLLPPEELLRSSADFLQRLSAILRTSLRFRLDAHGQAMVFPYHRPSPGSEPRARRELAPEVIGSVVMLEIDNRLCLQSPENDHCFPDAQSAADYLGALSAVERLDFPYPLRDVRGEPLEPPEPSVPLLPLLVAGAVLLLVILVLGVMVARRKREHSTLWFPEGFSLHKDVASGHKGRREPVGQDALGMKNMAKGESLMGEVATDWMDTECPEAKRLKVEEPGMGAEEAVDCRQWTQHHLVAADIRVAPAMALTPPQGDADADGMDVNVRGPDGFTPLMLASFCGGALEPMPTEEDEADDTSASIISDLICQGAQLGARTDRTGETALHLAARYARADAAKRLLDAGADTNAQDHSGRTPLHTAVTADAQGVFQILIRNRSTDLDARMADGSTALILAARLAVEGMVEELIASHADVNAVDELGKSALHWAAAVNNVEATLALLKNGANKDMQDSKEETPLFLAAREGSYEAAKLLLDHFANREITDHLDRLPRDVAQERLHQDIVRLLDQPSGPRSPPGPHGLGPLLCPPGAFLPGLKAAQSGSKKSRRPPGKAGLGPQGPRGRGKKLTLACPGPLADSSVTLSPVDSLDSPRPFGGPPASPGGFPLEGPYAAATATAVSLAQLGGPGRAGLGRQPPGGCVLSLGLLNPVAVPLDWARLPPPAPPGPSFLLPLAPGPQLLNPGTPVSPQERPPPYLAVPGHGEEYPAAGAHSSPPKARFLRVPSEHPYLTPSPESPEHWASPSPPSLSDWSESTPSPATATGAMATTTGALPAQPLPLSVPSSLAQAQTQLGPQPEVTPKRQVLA

| SMILES | composite z-score [1] | z-score [2] | z-score [3] | z-score [4] | composite z-score [5] | z-score [6] | composite z-score [7] | composite z-score [8] | composite z-score [9] | composite z-score [10] | composite z-score [11] | composite z-score [12] | composite z-score [13] | z-score [14] | composite z-score [15] | composite z-score [16] | composite z-score [17] | composite z-score [18] | composite z-score [19] | composite z-score [20] |
| --- | --- | --- | --- | --- | --- | --- | --- | --- | --- | --- | --- | --- | --- | --- | --- | --- | --- | --- | --- | --- |
| CCCN1C(=O)[C@]2(CCC(=O)OC(C)(C)C)N=C(c3ccc(OCCCO)cc3)O[C@@H]2c2ccccc21 | 1.52 | -1.93 (inactive) | -0.474 (inactive) | 1.5 (inactive) | 1.62 | 0.916 (inactive) | 0.151 | 1.37 | 0.571 | -0.134 | 0.715 | 0.173 | 1.16 | 0.0554 (inactive) | 1.31 | 1.21 | -0.413 | 0.299 | -0.175 | 1.31 |
| COc1cc(OC)c(C(O)C2C=CC3C(=O)N(c4ccccc4)C(=O)C3N2Nc2ccc(C(C)C)cc2)cc1Br (stereo not given) | 1.48 | -0.0401 (inactive) | 1.09 (inactive) | -0.323 (inactive) | 3.55 | 0.315 (inactive) | 0.136 | -0.276 | 1.05 | 0.582 | 0.891 | 0.671 | 0.605 | -0.603 (inactive) | 0.909 | 1.3 | 0.21 | 0.839 | 0.245 | 0.735 |
| COC(=O)C(CC#Cc1ccc2c(c1)[C@]1(C(=O)N2)[C@H](C(=O)NC[C@H](O)c2ccccc2)[C@H]2C(=O)O[C@H](c3ccccc3)[C@H](c3ccccc3)N2[C@@H]1c1ccccc1OCCO)C(=O)OC | 1.54 | 2.15 (inactive) | -0.247 (inactive) | 2.59 (inactive) | 2.89 | 2.13 (inactive) | -0.0598 | 0.8 | 1.12 | -0.0332 | 1.19 | 0.138 | 0.141 | 0.163 (inactive) | 1.22 | 1.19 | 0.308 | 0.866 | 0.502 | 0.205 |
| C=CCOC(=O)[C@H]1[C@@H]2C(=O)O[C@@H](c3ccccc3)[C@@H](c3ccccc3)N2[C@@H](c2ccc(OCCOC(=O)[C@@H]3C[C@@H]4C(=O)N[C@@H](CCCC[N+](C)(C)C)C(=O)N4[C@@H]3c3ccc(O)cc3)cc2)[C@]12C(=O)Nc1ccc(I)cc12 | 1.53 | 2.31 (inactive) | -1.21 (inactive) | 1.34 (inactive) | 2.44 | -1.94 (inactive) | -0.09 | 1.31 | 1.14 | 0.06 | 1.1 | 0.031 | -0.211 | -0.21 (inactive) | 1.2 | 1.24 | 0.934 | 1.21 | 1.07 | 0.723 |
| COC(=O)c1cccc([C@H]2OC(=CC(=O)OC(C)C)C[C@@H](c3cccc(C(=O)OC)c3)O2)c1 | 1.55 | -0.132 (inactive) | -2.24 (inactive) | -1.39 (inactive) | 3.6 | -0.259 (inactive) | 0.272 | 1.22 | 0.974 | 0.0297 | 1.26 | 0.515 | 0.284 | 0.599 (inactive) | 1.18 | 1.33 | 0.693 | 1.09 | 0.34 | 0.463 |
| COc1cc(C(O)C2C=CC3C(=O)N(c4ccccc4)C(=O)C3N2Nc2ccccc2)cc(OC)c1OC (stereo not given) | 1.54 | -0.722 (inactive) | 0.82 (inactive) | -0.205 (inactive) | 3.71 | -0.651 (inactive) | 0.228 | -0.124 | 1.03 | 0.0473 | 1.27 | 1.03 | 1.13 | 1.28 (inactive) | 1.25 | 1.31 | -0.304 | 1.07 | -0.586 | 0.484 |
| CCCCC(O)C1C=CC2C(=O)N(c3ccccc3)C(=O)C2N1Nc1ccc([N+](=O)[O-])cc1 (stereo not given) | 1.55 | -0.676 (inactive) | 0.429 (inactive) | 0.154 (inactive) | 3.68 | 0.916 (inactive) | -0.144 | 0.146 | 1.11 | -0.0828 | 1.2 | 0.379 | 0.21 | -0.846 (inactive) | 0.435 | 1.32 | 0.0456 | 1.3 | -0.105 | 0.329 |
| O=C1[C@H]2C=C(I)[C@H](C[C@@H]2OCCCCCCO)[C@@]12CO2 | -0.134 | -1.5 (inactive) | -2.19 (inactive) | -0.384 (inactive) | -0.505 | -1.05 (inactive) | -0.121 | 0.263 | 1.13 | -0.133 | 0.525 | -0.261 | 0.191 | 0.0312 (inactive) | 0.281 | -0.454 | 0.677 | 1.39 | 1.15 | 1.43 |
| C[N+](C)(C)CCCC[C@@H]1NC(=O)[C@H]2C[C@@H](C(=O)NCCCCCNC(=O)CS)[C@@H](c3cccc(OCCO)c3)N2C1=O | -0.248 | -0.802 (inactive) | -0.693 (inactive) | -0.451 (inactive) | 1.36 | 0.469 (inactive) | -0.152 | 0.378 | -0.36 | -0.127 | 1.57 | 0.242 | 0.47 | 1.12 (inactive) | -0.166 | 0.272 | 0.412 | -0.664 | 0.0501 | 0.761 |
| C=C(COC)/C(=C/C[C@@H](OC(C)=O)c1ccccc1OCCO)c1cnc2ccccc2c1 | 1.56 | 0.27 (inactive) | -0.614 (inactive) | -0.112 (inactive) | 0.895 | 0.359 (inactive) | -0.154 | 1.64 | 1.09 | -0.0828 | 1.24 | -0.151 | -0.112 | 0.617 (inactive) | 1.39 | 0.344 | 0.26 | 1.44 | 0.336 | 1.78 |
